Source: PubChem BioAssay (NCATS)
Records with an inconclusive call do not appear. Activity calls are given as the source filed them. The call rests on the fitted dose curve; in most records, active means well fitted curve in the direction sought with a large enough effect; inconclusive means small, poorly fitted or top-dose-only effect, or another doubt; inactive means no such curve, though single readings can be large; an effect the other way counts as inactive or inconclusive.

What follows are molecules tested on Zika virus NS2B-NS3 protease (unlinked complex) (assay: Primary screen GU Rhodamine qHTS for Zika virus inhibitors: Unlinked NS2B-NS3 protease assay (AID 1347159; further: on the % scale 0 is the no-effect control and ±100 the full control effect; nearly all actives have a fitted effect of over 60% in size)). Settings: Recombinant ZIKV NS2B-NS3 protease, Rhodamine110 substrate fluorescence; series mostly up to 107 µM; activity change, negative = inhibition: at the top concentration.
Procedure, shortened: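 Compounds, tested up to 114 microM, were incubated for 15 minutes with 25 nM unlinked NS2B-NS3 protease at pH 8.0. Cleavage of 1.5 microM Rhodamine110 substrate was then followed by fluorescence for 15 minutes.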

Compound	activity change, negative = inhibition
CS(=O)(=O)c1ccc(-n2nc(C(F)(F)F)cc2-c2ccc(F)cc2)cc1	81.9% (inactive)
O=C(Nc1ccc2[nH]ncc2c1)C1CCC1	0% (inactive)
O=C(Nc1ccc2c(c1)CCN(Cc1ncn[nH]1)C2)c1ccccc1-c1ccc(C(F)(F)F)cc1	0% (inactive)

Each molecule was assayed on Zika virus NS2B-NS3 protease (linked construct) (assay: Primary screen NINDS Rhodamine qHTS for Zika virus inhibitors (AID 1347160; further: nearly all actives have a fitted effect of over 55% in size; on activity change, negative = inhibition: on the % scale 0 is the no-effect control and ±100 the full control effect)). Settings: purified NS2B-NS3 protease, Rhodamine110 substrate fluorescence; series mostly up to 57.1 µM; activity change, negative = inhibition: at the top concentration.
Procedure, shortened: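 Percent inhibition, normalized to uninhibited and enzyme-free controls, is fitted to a 4-parameter Hill equation. Fluorescence change comes from a 15-min cleavage of 1.5 microM bis-peptide Rhodamine110 substrate by 25 nM linked NS2B-NS3 at room temperature.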

Compound	activity change, negative = inhibition	outcome
CS(=O)(=O)c1ccc(-n2nc(C(F)(F)F)cc2-c2ccc(F)cc2)cc1	14% (inactive)	
O=C(Nc1ccc2[nH]ncc2c1)C1CCC1		inactive
O=C(Nc1ccc2c(c1)CCN(Cc1ncn[nH]1)C2)c1ccccc1-c1ccc(C(F)(F)F)cc1	-3.52% (inactive)	
NS(=O)(=O)c1ccc(-n2nc(C(F)(F)F)cc2-c2ccc(Cl)cc2)cc1	7.83% (inactive)	

Each molecule was assayed against Lysine-specific demethylase 5B (Homo sapiens) (UniProt Q9UGL1) (assay: Optimization screen for KDM5B Histone Demethylases FDH coupled qHTS against the LOPAC library (AID 1347166; further: 0% is about no effect)). Settings: KDM5B demethylation, FDH-coupled NADH fluorescence (FDH is formaldehyde dehydrogenase); series mostly up to 57.5 µM; activity, negative = inhibition: at the top concentration.
Procedure, shortened: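 KDM5BDeltaAP (200nM final) preincubated 10 min with compound, then 12.5uM H3K4Me3, 25uM a-ketoglutarate, ascorbate, Fe(II), NAD+ and FDH added; 50mM HEPES pH 7.5, 0.01% Tween-20. NADH fluorescence (340/450 nm) change over 30 min, room temperature.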

Chain of Lysine-specific demethylase 5B (Homo sapiens) (Q9UGL1 whole entry, looked up): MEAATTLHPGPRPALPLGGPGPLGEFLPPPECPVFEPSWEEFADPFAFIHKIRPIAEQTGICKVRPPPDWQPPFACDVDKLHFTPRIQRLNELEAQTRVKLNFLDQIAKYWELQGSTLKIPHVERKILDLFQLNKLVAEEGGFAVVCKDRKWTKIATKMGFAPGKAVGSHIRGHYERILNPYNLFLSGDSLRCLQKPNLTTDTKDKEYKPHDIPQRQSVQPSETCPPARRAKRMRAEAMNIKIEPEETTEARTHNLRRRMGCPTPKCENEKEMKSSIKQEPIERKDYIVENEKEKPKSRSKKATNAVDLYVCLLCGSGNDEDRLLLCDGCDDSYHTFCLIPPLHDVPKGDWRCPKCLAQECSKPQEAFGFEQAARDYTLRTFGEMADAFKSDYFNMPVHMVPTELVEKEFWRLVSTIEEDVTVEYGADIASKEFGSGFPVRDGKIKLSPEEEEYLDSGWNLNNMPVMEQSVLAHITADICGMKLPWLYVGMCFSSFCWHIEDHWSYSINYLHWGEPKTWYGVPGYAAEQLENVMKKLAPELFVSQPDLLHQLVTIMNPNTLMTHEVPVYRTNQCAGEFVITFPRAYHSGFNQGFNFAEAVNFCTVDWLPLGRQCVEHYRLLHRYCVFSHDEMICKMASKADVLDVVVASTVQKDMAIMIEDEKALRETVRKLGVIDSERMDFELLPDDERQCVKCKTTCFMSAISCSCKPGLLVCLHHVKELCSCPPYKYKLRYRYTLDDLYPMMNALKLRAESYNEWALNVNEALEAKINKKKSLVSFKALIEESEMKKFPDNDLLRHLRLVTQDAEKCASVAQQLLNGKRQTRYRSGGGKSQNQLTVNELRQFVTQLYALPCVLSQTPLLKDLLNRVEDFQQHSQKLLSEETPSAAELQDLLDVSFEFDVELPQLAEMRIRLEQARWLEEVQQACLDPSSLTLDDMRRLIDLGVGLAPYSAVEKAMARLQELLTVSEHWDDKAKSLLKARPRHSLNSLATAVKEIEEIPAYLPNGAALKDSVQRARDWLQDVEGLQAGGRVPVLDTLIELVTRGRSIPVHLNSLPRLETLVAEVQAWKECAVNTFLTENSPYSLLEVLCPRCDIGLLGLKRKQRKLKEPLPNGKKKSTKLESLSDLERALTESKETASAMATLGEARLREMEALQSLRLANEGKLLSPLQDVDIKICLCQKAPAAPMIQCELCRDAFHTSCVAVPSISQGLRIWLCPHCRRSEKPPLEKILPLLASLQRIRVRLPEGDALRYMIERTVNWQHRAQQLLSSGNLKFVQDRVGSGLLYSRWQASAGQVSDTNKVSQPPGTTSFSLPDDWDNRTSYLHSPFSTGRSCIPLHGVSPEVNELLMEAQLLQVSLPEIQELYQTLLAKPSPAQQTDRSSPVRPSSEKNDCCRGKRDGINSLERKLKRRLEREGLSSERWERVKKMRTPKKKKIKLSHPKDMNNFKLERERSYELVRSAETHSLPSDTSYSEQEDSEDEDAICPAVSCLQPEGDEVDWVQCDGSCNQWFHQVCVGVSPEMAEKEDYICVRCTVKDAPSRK

Compound	activity, negative = inhibition
CN(C)C(N)=NCCC[C@H](N)C(=O)O	-20.4% (inactive)
NC(=O)C(=O)O	-0.618% (inactive)
C#C[C@]1(O)CC[C@H]2[C@@H]3CCC4=Cc5oncc5CC4(C)[C@H]3CCC21C (stereo partly specified)	-2.3% (inactive)
C=CC(N)CCC(=O)O (stereo unspecified)	-3.05% (inactive)
CC1(C)CCC=[N+]1[O-]	0.777% (inactive)
CN1C2CCC1CC(OC(=O)C(O)c1ccccc1)C2 (stereo unspecified)	-1.25% (inactive)
O=C(O)CC1CCCc2ccccc2C1O (stereo unspecified)	-7.02% (inactive)
c1ccc(-c2ccccn2)nc1	-8.26% (inactive)
S=C(S)OC1CC2CC1C1CCCC21 (stereo unspecified)	-15.9% (inactive)
CN1CCc2cccc3c2C1Cc1ccc(O)c(O)c1-3 (stereo unspecified)	-26.9% (inactive)
CC(=O)SCC[N+](C)(C)C	-3.44% (inactive)
OCC1O[C@H](O)C(Cl)C(O)C1O (stereo partly specified)	-5.71% (inactive)
CCOC(=O)N1CCN(/[N+]([O-])=N/Oc2ccc([N+](=O)[O-])cc2[N+](=O)[O-])CC1	-4.55% (inactive)
CC(C)Cc1ccc([C@H](C)C(=O)O)cc1	-5.14% (inactive)
O=C(/C=C/c1ccc(O)c(O)c1)OCCc1ccccc1	-21% (inactive)
NC[C@H]1O[C@@H](n2cnc3c(N)ncnc32)[C@H](O)[C@@H]1O	-0.143% (inactive)
NC(CCCP(=O)(O)O)C(=O)O (stereo unspecified)	-2.53% (inactive)
NCCCCC(=O)O	-1.05% (inactive)
COc1cc(C(O)CO)ccc1OS(=O)(=O)O (stereo unspecified)	-8.86% (inactive)
NCCCS(=O)(=O)O	-8.22% (inactive)
Cc1cc(NC2CCCCC2)nc(-n2nc(C)cc2C)n1	-2.98% (inactive)
CN1C2CC(OC(=O)[C@H](CO)c3ccccc3)CC1C1OC12 (stereo partly specified)	-1.91% (inactive)
N#C/C(=C\c1ccc(-c2cc(Cl)ccc2Cl)o1)C(=O)Nc1cccc2ncccc12	-29.1% (inactive)
COc1ccc2c(c1)CCC1C2CC[C@@]2(C)C1CC[C@@H]2NCCCCCCN1C(=O)CCC1=O (stereo partly specified)	-17.1% (inactive)
COc1cccc(C(=O)NCCN2CCN(c3ccc(Cl)cc3)CC2)c1	-6.43% (inactive)
CN(C)CCC(c1ccc(Cl)cc1)c1ccccn1 (stereo unspecified)	-2.75% (inactive)
O=C(O)CCCC[C@@H]1CCSS1	7.34% (inactive)
c1cnc2c(c1)ccc1cccnc12	-3.77% (inactive)
NCCCCCCCCCCN	1.24% (inactive)
